Test results as given in the OligoGym collection.

biological target: GALNT12; assay: pooled miR-30 sensor sort-seq; sequence = guide strand; settings: shRNA
Also: reference of the scale not given here.

Row | Sequence | sensor-assay potency score (higher = more potent)
1 | TGAACTTCTGATTCTCTGGGGC | 0.682
2 | TATAGTCAAAGCAGTAGTCTGT | 0.11
3 | TTACACTGGAGCTTGTCCCGGA | 0.473
4 | TCTTCTAGCAGGATATCCGGGG | -0.323
5 | TAGTCCTTTGTTCTGGAGCATC | -1.37
6 | TTCTTCTCTTTGCACAGCGGGT | -1.37
7 | TATCACTGTAGTCATCTACAAG | -1.3
8 | TTCAGCTGCACGAACACTGTTG | -0.106
9 | TCGATCACATCAATCACCGGGC | -0.0357
10 | TTTCTTCTCTTTGCACAGCGGG | -0.991
11 | TTACTCACAGCAAACAGCCCAC | -0.133
12 | TTCTTCTAGCAGGATATCCGGG | -0.589

biological target: GALNT14; assay: as above; settings: shRNA

Row | Sequence | sensor-assay potency score (higher = more potent)
13 | TTCCAGTCTGTTCTGGTCCAGG | -1.18
14 | AACAGCAGCACCGTGATCCAGA | -0.665
15 | TCATCTCTCAATGTAGTCCTGG | 0.0167
16 | TCTTTTGGAAACAACCTCCATT | -0.288
17 | TTGTCGATCACGAAGAGCCCTC | -0.543
18 | TTTTGGTCCATTGCTGTCGGTC | -1.13
19 | TTCTTTTGGAAACAACCTCCAT | -0.965
20 | ATTGCTGTCGGTCATCTCCATT | -1.29
21 | TTGACGACGATTTCCTTGCCGT | -0.222
22 | TTGGTGTTCTTTATATACGTGT | -0.309
23 | TATGATAGGAGTCCTGATGGGC | -0.477
24 | TTGGAAACAACCTCCATTCTTC | 0.406

biological target: GALNT7; assay: as above; settings: shRNA

Row | Sequence | sensor-assay potency score (higher = more potent)
25 | TAACTTTTGATCCATCAGCTCC | -0.72
26 | TAGACTCTAAGTCCACTTCTAC | -0.661
27 | TTCATTGATTCTGAAAAGCTGA | -0.364
28 | ATTGACATCTCTGTCTTCCCTC | 0.3
29 | TTCGTGCTTGAATTAAACCTTC | -0.485
30 | TAATCATAACTTTTGATCCATC | -1.43
31 | TTGACATCTCTGTCTTCCCTCA | -0.191
32 | TTCTTTATTACTGAAATCGTCA | -0.232
33 | TTATTCTTCTAATAGACTCTAA | -0.0226
34 | TTAAATTTTAAAAACGTGCAGA | -0.271
35 | TTTAATTACACTGTGGACTGTT | 0.94

biological target: GALNT9; assay: as above; settings: shRNA

Row | Sequence | sensor-assay potency score (higher = more potent)
36 | TTACCAGACCACAAGGAGCTGC | -0.143
37 | TTTCTCACCTCTCCGTACGTGA | -0.461
38 | TTGTTGTAGGGCTTCCTGGTGC | 0.157
